What all share (test): NCI-60 one-dose screen, 48 h (100 = growth as untreated, 0 = no growth, -100 = all killed)
For one test, the system named is NCI-H23 lung. The note with it: 10 µM unless noted.
Another test has as its system NCI-H226 lung. To be noted: 10 µM unless noted.
For the next test, the system named is NCI-H322M lung. The note with it: 10 µM unless noted.
For the next test, the system named is NCI-H460 lung. To be noted: 10 µM unless noted.
A further test concerns HOP-92 NSCLC. To be noted: 10 µM.
The subject of the next test is A549/ATCC NSCLC. To be noted: 10 µM unless noted.
The subject of another test is 786-0 renal. To be noted: 10 µM unless noted.
The subject of a further test is COLO 205 colon. To be noted: 10 µM unless noted.
The test system of another test is DU-145 prostate. To be noted: 10 µM unless noted.
The subject of the next test is K-562 leukemia. To be noted: 10 µM unless noted.
In a further test the test system is MALME-3M melanoma. The note with it: 10 µM unless noted.
The subject of another test is MDA-MB-231 breast. To be noted: 10 µM unless noted.
A further test concerns RXF 393 renal. To be noted: 10 µM unless noted.
The subject of a further test is SF-268 CNS. To be noted: 10 µM unless noted.
The test system of another test is SF-295 CNS. The note with it: 10 µM unless noted.
In the next test the test system is SF-539 CNS. To be noted: 10 µM unless noted.
The next test concerns UACC-257 melanoma. The note with it: 10 µM unless noted.
The next test deals with M14 melanoma. To be noted: 10 µM unless noted.
The subject of the next test is NCI-H522 lung. The note with it: 10 µM.

These results are taken from PubChem BioAssay (NCI).

This is part of a sample that, as a whole, favours compounds with a hit. Of some 83,000 tested, about 20% had one in any assay.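 Results are percent growth after 48 hours of single-concentration exposure. 100 means growth as in untreated cells, lower positive values show inhibition; negative values down to -100 show cell death.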 A number with no mark means an inactive call. Active and inactive are the calls of the source. How the source made its calls: active means growth percent below 10; inactive means the rest.

On to `C=C(NC(=O)[C@H](C(C)C)N(C)c1cccc2[nH]ccc12)C(=O)OC`, for which the growth in the test with NCI-H23 lung was 99.8%; in the test on NCI-H226 lung, 97.5%; with NCI-H322M lung, 100%; in the test on NCI-H460 lung, 103%; in the test on HOP-92 NSCLC, 99.5%; with A549/ATCC NSCLC, 96.5%. Further, the growth was 95.9% in the test with 786-0 renal; 132% in the test on COLO 205 colon; 100% in the test with DU-145 prostate; 89.4% in the test on K-562 leukemia; 92.8% in the test with MALME-3M melanoma; 109% with MDA-MB-231 breast. Besides, the growth with RXF 393 renal was 106%; in the test on SF-268 CNS it was 101%; in the test with SF-295 CNS, 101%; in the test on SF-539 CNS, 117%; in the test with UACC-257 melanoma, 96.9%; with M14 melanoma, 94.9%.

As to `c1cc[c]([Bi]([c]2ccccc2)[c]2ccccc2)cc1`, the growth with NCI-H23 lung was 93.9%; with NCI-H226 lung, 95.8%; in the test with NCI-H322M lung, 88%; with NCI-H460 lung it was 96.2%; in the test on HOP-92 NSCLC, 74.1%; in the test with A549/ATCC NSCLC it was 102%. For the same compound, the growth is 94% in the test with 786-0 renal; 105% in the test on COLO 205 colon; 107% in the test on DU-145 prostate; 105% in the test on K-562 leukemia; 94% in the test on MALME-3M melanoma; 95.2% in the test with MDA-MB-231 breast. Besides, the growth in the test with RXF 393 renal is 101%; with SF-268 CNS, 104%; with SF-295 CNS it was 103%; in the test on SF-539 CNS, 105%; with UACC-257 melanoma, 106%; in the test on M14 melanoma, 94%.

Regarding `COc1ccccc1Cn1cc2c(c1)-c1oncc1CC2`, the growth in the test on NCI-H23 lung was 20.6%; with NCI-H226 lung, 38.9%; in the test on NCI-H322M lung, 24%; in the test on HOP-92 NSCLC it was 80.3%; in the test on NCI-H522 lung it was 43.3%; in the test with A549/ATCC NSCLC, 28.9%. Also, the growth in the test with 786-0 renal is 38.6%; in the test on COLO 205 colon, -28.2% (active); in the test on DU-145 prostate, 22.5%; with K-562 leukemia it was 15.9%; with MDA-MB-231 breast, 16.5%; with RXF 393 renal, 4.54% (active). Also, the growth was 35.2% in the test on SF-268 CNS; -28.8% (active) with SF-295 CNS; -13.8% (active) with SF-539 CNS; 66.7% with UACC-257 melanoma; 14.4% in the test on M14 melanoma.

`CC1=NN(c2cccc(Cl)c2)C(=O)/C1=C\c1cn(-c2nc(N3CCOCC3)nc(N3CCOCC3)n2)c2ccccc12`: the growth in the test with NCI-H23 lung was 100%; in the test on NCI-H226 lung it was 99.8%; with NCI-H322M lung it was 91.9%; with HOP-92 NSCLC, 90.6%; in the test with NCI-H522 lung, 88.9%; in the test with A549/ATCC NSCLC, 99.2%. Besides, the growth with 786-0 renal is 102%; in the test with DU-145 prostate it was 106%; in the test with K-562 leukemia, 114%; in the test with MALME-3M melanoma, 104%; with MDA-MB-231 breast it was 112%; in the test on RXF 393 renal, 115%. The growth in the test with SF-268 CNS was 95.4%; with SF-295 CNS it was 105%; in the test on SF-539 CNS, 109%; with UACC-257 melanoma, 106%; in the test on M14 melanoma, 103%.
